Laboratory results reported in PubChem BioAssay.

test: A549 cell viability effects, profiling panel, calcein-AM fluorescence, 48 h, basal (AID 1162); settings: higher = more signal
Also: test concentration not given here.

SMILES	z-score
NCCCCCNC(=O)[C@@H]1C[C@@H]2C(=O)N3CCC[C@H]3C(=O)N2[C@@H]1c1ccc(O)cc1	0.389
O=C1OCCC/C=C\[C@H]2OC34C=CCN(c5ccc6ccccc6c5)C(=O)[C@H]3N(CCCO)C(=O)[C@@H]4C12 (stereo partly specified)	-0.416
CC(=O)NCCCC[C@@H]1NC(=O)[C@@H]2C[C@H](C(=O)NCCCCCCN)[C@H](c3cccc(OCCO)c3)N2C1=O	-0.182
COCCOC(=O)N1C(=O)[C@@]2(c3cc(C#CCNC(N)=O)ccc31)[C@H](c1ccc(OCCO)cc1)N1[C@H](c3ccccc3)[C@H](c3ccccc3)OC(=O)[C@H]1[C@@H]2C(N)=O	0.586

test: adipocyte viability effects, profiling panel, cell-based, 3T3-L1 adipocytes, calcein-AM fluorescence, 48 h, basal (AID 1163); settings: 3T3-L1 adipocytes viability, higher = more signal

SMILES	z-score
CC(C)(C)OC(=O)CC[C@]1(C(=O)N2CCCCC2)COC(c2ccc(OCCCO)cc2)=N1	0.162
O=C1[C@@]23C=C(Br)[C@H](C[C@@H]2COC3)[C@@]12CO2	-1.05
O=C1C[C@@](C(=O)NCc2ccccc2)(c2ccc([N+](=O)[O-])cc2)[C@@H](c2ccc(CO)cc2I)N1CC12CC3CC(CC(C3)C1)C2	0.684
O=C1C[C@@](C(=O)NCC(F)(F)F)(c2ccc([N+](=O)[O-])cc2)[C@@H](c2ccc(CO)cc2)N1CC12CC3CC(CC(C3)C1)C2	1.4
CN1C(=O)C2C=CC(C(O)c3ccc(I)cc3)N(Nc3ccccc3)C2C1=O (stereo unspecified)	-0.0039
COc1cc(C(O)C2C=CC3C(=O)N(Cc4ccccc4)C(=O)C3N2n2cnnc2)cc(OC)c1OC (stereo unspecified)	-0.356
C=C(COC)/C(=C/C[C@@H](OC(=O)c1ccncc1)c1ccccc1OCCO)c1cc(C(=O)OC)ccc1OC	-0.193
CC(C)C[C@@H]1NC(=O)[C@@]23C(=O)N[C@@H](Cc4ccccc4)C2[C@H](C)[C@@]2(C)O[C@H]2C3/C=C/C/C=C\CNC(=O)[C@@H](C)NC1=O (stereo partly specified)	0.718
CCCNC(=O)[C@@]1(Sc2ccc(C)cc2)CC(=O)N(C(C)C)[C@@H]1c1ccc(CO)cc1I	0.49
CN1C(=O)C2C(C1=O)C1C=C(CCCO)C2C(c2cccs2)N1Cc1cc2c(cc1Br)OCO2 (stereo unspecified)	0.225
C=C(CCCC)/C(=C/C[C@H](OC(C)=O)c1ccc(OCCO)cc1)c1cc(C(=O)OC)ccc1OC	1.18
COC(=O)[C@@]1(Cc2ccc(OC)cc2)[C@H]2c3cc(C(=O)N4CCCC4)n(Cc4ccc(OC(F)(F)F)cc4)c3C[C@H]2CN1C(=O)c1ccccc1	-0.25
CS(=O)(=O)CCOC(=O)C1=CC(CCCO)=CC(C2CC2)N(Cc2cccc(OC(F)(F)F)c2)C=C1C(=O)OCCS(C)(=O)=O (stereo unspecified)	0.751
COC(=O)C1=CC(CCCO)=CC(C)N(Cc2cccc(OC(F)(F)F)c2)C=C1C(=O)OC (stereo unspecified)	0.0937
[N-]=[N+]=NCc1ccccc1[C@@H]1OC(c2ccc(OCCCO)cc2)=N[C@]1(Cc1ccccc1)C(=O)NCCN1CCOCC1	1.09
CC(C)C(=C=CC[C@@H](O)c1cccc(OCCO)c1)C[C@@H](O)c1ccccn1	-0.142
O=C(NCC(O)CO)[C@@]1(CCS(=O)(=O)c2ccccc2)COC(c2ccc(OCCCO)cc2)=N1 (stereo partly specified)	-0.0875
CCOC(=O)C1=C[C@@H](c2ccccc2)N(S(=O)(=O)c2ccc(C)cc2)[C@H]1c1ccccc1	-0.926
CC(C)OC(=O)CC(=O)CC(O)c1ccc([N+](=O)[O-])cc1 (stereo unspecified)	-0.228
COC(=O)C1N=C(c2ccc(OCCCO)cc2)N(c2ccccc2)O1 (stereo unspecified)	1.16
NC(=O)NCC#Cc1ccc2c(c1)[C@]1(C(=O)N2)[C@H](C(=O)N2CCN(c3ncccn3)CC2)[C@H]2C(=O)O[C@H](c3ccccc3)[C@H](c3ccccc3)N2[C@@H]1c1ccc(OCCO)cc1	-0.33
[N-]=[N+]=Nc1ccccc1C[C@]1(C(=O)O)N=C(c2ccc(OCCCO)cc2)O[C@H]1c1ccccc1	-0.221
C=C(/C(=C/C[C@@H](OC(C)=O)c1ccc(OCCO)cc1)c1cc(C(=O)OC)ccc1OC)C(C)C	-0.345
COc1ccc(NC(=O)O[C@H]2[C@@H]3OC(=O)[C@H](Cc4cccc(Br)c4)C/C=C/C[C@@H](Cc4cccc(Br)c4)C(=O)O[C@H]3[C@@H](OC)O[C@@H]2CO)cc1	-0.226
[N-]=[N+]=NCc1ccccc1[C@H]1OC(c2ccc(OCCCO)cc2)=N[C@@]1(CCS(=O)(=O)c1ccccc1)C(=O)NCc1ccccc1	-0.0706
COc1cc(NN2C(C(O)C3CCCCC3)C=CC3C(=O)N(C)C(=O)C32)cc(OC)c1OC (stereo unspecified)	-0.0026
O=C1[C@@H]2[C@@H](CC(COc3ccccc3)=C3[C@@H](CCc4ccccc4)OB(O)C[C@@H]32)C(=O)N1Cc1ccccc1	-0.141
